The list is not random: actives were taken first. Their share in the collection is about 3.6%.
NadD inh: inhibitors of Staphylococcus aureus NadD; inhibition, % at 20 µM; purified NadD enzyme, colorimetric absorbance read-out; hit rate 0.78% among 360,000; in the data active = inhibition above about 26%
CendR NRP1 mod: NRP-1/CendR interaction modulation | O14786 | FAM-RPARPAR peptide binding to NRP-1, fluorescence polarization | inhibition, % at 25 µM | hit rate 0.85% among 360,000 | AID 602438;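 active = inhibition or corrected inhibition above about 18%, plus a signal ratio from 0.5 to 1.5, limit read from the data, passing the limit was not always enough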
Target sequence (O14786 whole entry, looked up): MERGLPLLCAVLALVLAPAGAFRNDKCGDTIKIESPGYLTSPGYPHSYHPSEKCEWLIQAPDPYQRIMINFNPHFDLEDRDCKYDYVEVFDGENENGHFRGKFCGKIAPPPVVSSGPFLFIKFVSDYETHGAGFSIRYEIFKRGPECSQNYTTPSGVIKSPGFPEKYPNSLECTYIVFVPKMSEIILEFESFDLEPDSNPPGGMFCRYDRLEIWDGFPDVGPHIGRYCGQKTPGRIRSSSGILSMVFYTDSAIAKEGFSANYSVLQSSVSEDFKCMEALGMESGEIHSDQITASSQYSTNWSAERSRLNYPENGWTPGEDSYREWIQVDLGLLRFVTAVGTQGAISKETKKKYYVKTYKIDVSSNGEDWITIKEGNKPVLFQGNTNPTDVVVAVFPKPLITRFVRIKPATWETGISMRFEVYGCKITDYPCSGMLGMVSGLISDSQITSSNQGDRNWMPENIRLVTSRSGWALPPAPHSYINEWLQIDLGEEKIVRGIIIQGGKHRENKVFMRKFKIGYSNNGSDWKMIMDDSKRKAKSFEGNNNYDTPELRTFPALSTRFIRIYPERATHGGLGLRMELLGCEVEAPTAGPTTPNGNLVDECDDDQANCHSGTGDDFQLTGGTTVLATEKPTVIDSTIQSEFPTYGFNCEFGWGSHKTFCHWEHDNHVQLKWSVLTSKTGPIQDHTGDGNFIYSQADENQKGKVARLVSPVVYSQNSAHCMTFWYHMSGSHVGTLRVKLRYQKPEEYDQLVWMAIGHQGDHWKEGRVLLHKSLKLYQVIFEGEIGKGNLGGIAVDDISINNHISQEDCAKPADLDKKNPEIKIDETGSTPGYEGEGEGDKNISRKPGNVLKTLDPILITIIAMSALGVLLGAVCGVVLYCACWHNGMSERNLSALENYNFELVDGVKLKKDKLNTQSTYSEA
CRFR2-BP antag: blocks CRF-induced signaling of the CRF-BP/CRF-R2 complex; HEK293 CRF-R2/CRF-BP, CRF-induced calcium fluorescence; inhibition, % at 11.8 µM; hit rate 0.59% among 350,000; AID 588475;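 active = inhibition of the ligand-induced calcium signal above about 50% at the single tested concentration, limit read from the data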
Myeloid diff MLP: promotes myeloid progenitor differentiation | ER-HoxA9 myeloid progenitors, lysozyme-GFP differentiation, flow cytometry | calls only at 10 µM | hit rate 1% among 360,000;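 active = normalized GFP-positive differentiation at or above the plate's own cutoff, the solvent-only control mean plus 3 SD; inconclusive = no clear call, values can overlap the other calls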;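 also: cells exposed to compound for four days before flow analysis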
FAS TE block: blocks the thioesterase domain of human fatty acid synthase | recombinant FAS-TE, OMFH fluorogenic substrate, fluorescence endpoint | inhibition, % at 15 µM | hit rate 0.67% among 360,000 | AID 602261;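 active = compounds whose normalised, plate-corrected inhibition of enzyme fluorescence in the single-dose primary screen is 50% or more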;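 also: 0% = DMSO with enzyme and 100% = substrate without enzyme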
NadD conf: NadD (S. aureus) inhibition, single concentration confirmation; shares compounds with NadD inh; purified S. aureus NadD, colorimetric enzyme assay; inhibition, % at 20 µM; hit rate 13% among 2,000; in the data active = inhibition mostly above about 42%, no sharp cut-off; inactive = mostly below about 42%
An asterisk follows results filed as active; i = inactive; u = inconclusive; x = no result shown; + = active, no number.

SMILES | NadD inh | CendR NRP1 mod | CRFR2-BP antag | Myeloid diff MLP | FAS TE block | NadD conf
Cc1ccc(NC(=O)c2ncn(CCCN(CCCn3cnc(C(=O)Nc4ccc(C)c(C)c4)n3)Cc3ccc4[nH]ccc4c3)n2)cc1C | 38.7* | -9.3 | 15.4 | i | 18.9 | 31.7
CC(C)C[C@@H](CN1CCC[C@H]1CN1C(=O)C(=O)NC[C@@H]1Cc1ccccc1)N1C[C@H](Cc2ccccc2)N(CC2CCCCCC2)C(=O)C1=O | 39.6* | -5.1 | x | i | 16.8 | 25.3
O=C(CNC(=O)OCc1ccccc1)Nc1ccc(F)cc1 | 6.1 | 4.3 | -3.0 | i | -5.0 | x
N=c1scc(-c2ccccc2)n1/N=C/c1ccco1 | 37.5* | -29.7 | 21.8 | i | -0.1 | 45.0
CCOc1ccc(S(=O)(=O)N2CN(c3cccc(C(C)=O)c3)c3nc4ccccc4nc32)cc1 | 29.7* | -0.2 | 51.7* | i | 9.4 | 7.5
Cc1ccccc1-n1c(SCc2cc(=O)n3ccccc3n2)nc2[nH]ncc2c1=O | 5.7 | -0.4 | -12.7 | i | -11.6 | x
COc1ccc(OC)c(S(=O)(=O)Nc2cccc(-c3ccc(N4CCCCCC4)nn3)c2)c1 | 35.7* | -4.2 | -5.2 | u | 21.4 | 29.8
O=C(O)COc1ccc2oc3c(c2c1)CCCC3 | -2.0 | -6.8 | 10.9 | i | -8.8 | x
COc1ccc(N2C(=O)C3C(C2=O)C3(c2ccccc2)c2ccccc2)cc1 (stereo not given) | -4.9 | 9.3 | 6.0 | i | 20.1 | x
COC(=O)C(C(=O)OC)c1ncc(C(F)(F)F)cc1Cl | -6.7 | 4.8 | 13.3 | i | -6.7 | x
O=S(=O)(NCc1ccccn1)c1cc(C(F)(F)F)ccc1Cl | -8.1 | 1.0 | -1.1 | i | -1.9 | x
Cc1ccc(N2C(=O)C3N=NN(CC(=O)N4N=C(c5ccccc5)CC4c4ccccc4)C3C2=O)cc1 (stereo not given) | 43.0* | 0.9 | -5.6 | i | 26.8 | 31.4
OC(Cn1ccnc1)c1ccc(Cl)cc1Cl (stereo not given) | -3.2 | 1.6 | -12.2 | i | -7.3 | x
Nc1ccccc1C(=O)NNC(=O)C(=O)/C=C(\O)c1ccccc1 | 71.5* | -15.5 | 0.5 | i | 6.0 | 73.5*
COc1ccc(-c2cc(C3CCN(C(=O)OC(C)(C)C)CC3)[nH]n2)cc1 | -8.0 | 4.0 | -18.3 | i | 6.3 | x
NS(=O)(=O)c1ccc(N/N=C/c2ccccc2C(=O)O)c([N+](=O)[O-])c1 | -9.5 | -2.5 | -1.2 | i | -4.3 | x
CSc1ccc(/C=C/C(=O)OCC(=O)N2CCN(c3ccccc3)CC2)cc1 | 13.5 | 8.6 | -1.3 | i | -2.0 | x
O=C(/C=C/Nc1ccc(S(=O)(=O)Nc2ncccn2)cc1)c1ccc(Cl)c(Cl)c1 | 39.8* | 3.0 | -2.0 | i | -8.4 | 3.4
Nc1[nH]c(C(=O)c2ccc(Br)cc2)c(-c2ccc(Br)cc2)c1C(=O)NCCc1c[nH]c2ccccc12 | 50.0* | -4.7 | x | i | 5.9 | 38.9
Cc1nc(OCC(=O)c2ccc(Cl)cc2)c(C#N)c2c1COC(C)(C)C2 | -5.3 | 1.1 | 11.8 | i | 11.7 | x
CC(C)C[C@H]1CNC(=O)C(=O)N1C[C@@H]1CCCN1C[C@H](Cc1ccc(O)cc1)N1C[C@H](Cc2ccccc2)N(CC2CCCCCC2)C(=O)C1=O | 33.8* | -14.2 | x | i | 7.3 | 37.3
Nc1[nH]c(C(=O)c2ccccc2)c(-c2ccc([N+](=O)[O-])cc2)c1C(=O)NCCc1c[nH]c2ccccc12 | 43.5* | -137.7 | x | i | 14.5 | 23.6
O=C(N/N=C/c1ccc(-c2ccc(Cl)c(C(=O)O)c2)o1)c1cc2c(ccc3ccccc32)o1 | 39.1* | -157.1 | 8.2 | i | 18.5 | 51.5*
COc1ccc(/C=N/NC(=O)c2cc(-c3ccc(C)cc3C)nc3ccccc23)cc1COC(C)=O | 37.5* | 6.7 | -13.2 | i | 38.9 | -3.0
O=C(CSc1n[nH]c(-c2cccs2)n1)N1CCN(S(=O)(=O)c2ccc3ccccc3c2)CC1 | 46.9* | 3.7 | -4.2 | x | -4.8 | 29.0
SMILES | NadD inh | CendR NRP1 mod | CRFR2-BP antag | Myeloid diff MLP | FAS TE block | NadD conf
O=c1cc(-c2ccccc2)oc2cc(OCc3ccccc3)cc(O)c12 | -1.2 | 4.3 | -14.9 | i | 26.2 | x
COC(=O)c1ccc(Cn2c(C)c(C(=O)NCc3cccc([N+](=O)[O-])c3)sc2=O)o1 | -2.0 | 2.6 | x | i | 6.2 | x
CCCOc1ccc(C(=O)N2CCCC2C(=O)O)cc1 (stereo not given) | 3.5 | 7.2 | -0.4 | i | -5.2 | x
CCOc1ccc(S(=O)(=O)n2cc(F)c(=O)[nH]c2=O)cc1[N+](=O)[O-] | 9.5 | 2.9 | -4.7 | u | -0.7 | x
Cc1cc([N+](=O)[O-])ccc1-c1ccc(/C=N/NC(=O)c2ccc(Br)o2)o1 | 30.8* | -18.5 | 13.8 | i | -15.9 | 9.2
O=C(CCc1nnc(-c2ccccc2)o1)NCC1CCN(C2CCCC2)CC1 | 5.8 | 1.3 | -20.2 | i | -2.5 | x
OC(CNCCC1C=Nc2ccccc21)Cn1c2ccc(Cl)cc2c2cc(Cl)ccc21 (stereo not given) | 34.0* | 4.9 | -31.5 | u | -36.1 | 20.3
COc1ccccc1N1CCN(C(=O)c2ccc3c(c2)CCN3S(C)(=O)=O)CC1 | 1.9 | 5.5 | -8.7 | i | -7.0 | x
Cc1[nH]c2ccc(C(=O)NCCCN3CCCCCC3)cc2c1C | 29.3* | -7.2 | 6.1 | i | -1.4 | 7.0
COc1ccc(CCn2c(=N)c(S(=O)(=O)c3ccc(Cl)cc3)cc3c(=O)n4ccccc4nc32)cc1 | 29.8* | 136.7 | -24.8 | i | 12.7 | 21.5
CCOC(=O)/C=C1\CC(C(=O)OCC)Oc2c(OC)cccc21 (stereo not given) | 38.9* | 0.3 | -6.7 | i | 1.4 | 37.8
C[C@H](NC(=O)c1ccco1)C(=O)NNC(=O)c1ccc(F)cc1 | 3.5 | 5.3 | -5.9 | i | -1.9 | x
COc1ccc(S(=O)(=O)Nc2cccc(-c3ccc(N4CCCCCC4)nn3)c2)c(OC)c1 | 28.2* | 7.6 | 10.0 | u | 30.8 | 36.0
O=C(NCc1nnnn1-c1ccc(Cl)cc1)C(=O)c1c[nH]c2ccccc12 | -5.0 | -1.6 | -21.1 | i | -4.7 | x
O=C(Nc1cccc(Cl)c1)c1nc[nH]c1C(=O)NCCN(CCNC(=O)c1[nH]cnc1C(=O)Nc1cccc(Cl)c1)CCNC(=O)c1[nH]cnc1C(=O)Nc1cccc(Cl)c1 | 58.8* | 2.8 | 10.9 | i | 26.3 | 9.4
O=C(N/N=C/c1ccc2c(c1)OCO2)c1sc2cccc(Cl)c2c1Cl | 30.2* | -15.6 | -9.6 | i | 2.8 | 7.1
CC1(OC(=O)CCc2ccccc2)C(=O)C=C2C=C(c3ccc(C#N)cc3)N(Cc3ccccc3)C=C2C1=O (stereo not given) | 20.3 | 8.2 | -6.0 | i | -4.8 | x
